The results in this text go back to PubChem BioAssay AID588549 (Broad Institute, 2011).

Hit rate of the full screen: of about 360,000 compounds, about 780 (0.22%) were called active. Only a selection was taken, and actives are over-represented in it overall. Values without a mark were called inactive. No stated cut-off is given here; in the data, active means inhibition above about 8.5% (passing the limit was not always enough); inconclusive means no clear call, values can overlap the other calls.

This assay deals with Mycobacterium tuberculosis FadD28 fatty-acid-AMP ligase. Put plainly: inhibitors of FadD28 bisubstrate probe binding, primary screen, biochemical, fluorescence polarization, single point (AID 588549). Particulars: at 12.5 µM, stronger effect = higher value.
Turning to `CCc1nc2ccc(C(=O)NC3CCN(Cc4ccccc4)CC3)cn2c1N(CC)CCOC`, the inhibition was -4.48%.
As for `COc1c(C)cc(C(=O)C2CCCN(S(=O)(=O)c3c(C)noc3C)C2)cc1C` (stereo unspecified), the figure is -0.846%; as for `CCC(C)(C)c1ccc(Oc2ccc(NC(=O)COC(=O)C3=COCCO3)cc2)cc1`, -2.88%; as for `CCS(=O)(=O)Nc1ccc(C2=NN(S(=O)(=O)c3ccc(F)cc3)C(c3ccco3)C2)cc1` (stereo unspecified), -3.77%.
As to `COc1ccc(C(CNC(=O)c2cccc(S(=O)(=O)Nc3ccccc3Cl)c2)N2CCOCC2)cc1` (stereo unspecified), the inhibition is 0.098%.
As for `Cc1cc(C)c(C#N)c(SCC(=O)N(CC(C)C)C2CCS(=O)(=O)C2)n1` (stereo unspecified), the inhibition is -3.78%.
For `Cc1ccc(NC(=O)CSCC(=O)NC2CCCCC2)cc1`, the inhibition was 1.13%.
The result for `Cc1cccc(CN2CCN(C3CN(Cc4ccccc4)S(=O)(=O)C3)CC2)c1` (stereo unspecified) reads -1.16%; that for `CCNC(=O)NC(=O)C(C)OC(=O)C1CCN(S(=O)(=O)c2ccccc2F)CC1` (stereo unspecified), -0.363%.
As for `O=C(Nc1c2c(nn1-c1ccccc1)CS(=O)(=O)C2)C1CCCC1`, the inhibition is -0.538%.
As for `COC(=O)c1ccc(CSc2nnc(NC(C)C)s2)cc1`, the inhibition was -3.65%.
As for `COc1cc(OC)cc(C(=O)NC2CCN(C(=O)N3c4ccccc4Sc4ccccc43)CC2)c1`, the figure is -5.05%; as for `COc1ccc(/C=C/CN2CCCC(C(=O)c3cc(F)ccc3F)C2)cc1` (stereo unspecified), -1.96%; as for `O=C(O)c1ccccc1N=N/C(=N/Nc1cc(S(=O)(=O)O)ccc1O)c1ccccc1`, 8.82% (active).
With `CCN(CC(=O)NCc1ccc(F)cc1)S(=O)(=O)c1ccc(Cl)s1`, the inhibition was -3.08%.
`Nc1ncc(CN2CCCC(C(=O)Nc3ccc(-c4ccco4)cc3)C2)cn1` (stereo unspecified): the inhibition was -5.68%.
Regarding `C=C1c2c(Cl)ccc(O)c2C(O)=C2C(=O)[C@]3(O)C(O)=C(C(N)=O)C(=O)[C@@H](N(C)C)[C@@H]3[C@@H](O)C12` (stereo partly specified), the inhibition is 11.1% (active).
Take `COc1cccc2c(O)cc(=O)n(C)c12`: the inhibition was -3.24%.
The result for `CCCCN1C(=O)C(CC(=O)NCc2cccs2)CC(C(=O)N2CCOCC2)=C1C` (stereo unspecified) reads -1.02%; that for `N[C@@H](Cc1ccccc1)C(=O)N1CCC(C(=O)NCC(=O)Nc2ccc(F)cc2)CC1`, 0.565%.
On to `Cc1nnc(Nc2ccccc2F)s1`, for which the inhibition was -1.11%.
The result for `CC1CC(C)CN(C(=O)COC(=O)c2ccc3ncsc3c2)C1` (stereo unspecified) reads -1.75%.
On to `CCCNC(=O)c1cc(C2CCCCN2C(=O)OC)on1` (stereo unspecified), for which the inhibition is -0.481%.
As for `Cc1ccc(O)c(-c2cc(C(=O)Nc3c(C)n(C)n(-c4ccccc4)c3=O)[nH]n2)c1`, the figure is -2.28%.
For the molecule `O=C(OCc1ccc([N+](=O)[O-])cc1)C1CC(=O)N(Cc2ccccc2Cl)C1` (stereo unspecified), the inhibition was -0.71%.
Consider `COc1cc(C(=S)NCc2ccccc2)cc(Br)c1O`, for which the inhibition is 11% (active).
`COc1ccccc1OCCC(=O)OCC(=O)NCc1ccccc1`: the inhibition is -1.13%.
As to `Nc1cc(C(=O)N2CCN(c3ccccc3Cl)CC2)ccc1N1CC2CC(C1)c1cccc(=O)n1C2` (stereo unspecified), the inhibition is 0.263%.
As for `COc1cccc(C(=O)Oc2cc(C)[nH]c(=O)c2[N+](=O)[O-])c1`, the inhibition is -0.419%.
As for `COc1ccc(C(=O)NCC2CCCCC2)cc1S(=O)(=O)N1CCCC1`, the figure is -0.215%; as for `COCCNC(=O)CN(Cc1ccco1)C(=O)CCC(=O)Nc1nccs1`, -3.92%.
The result for `CCn1nnc2cc(C(=O)Nc3ccc(C(=O)OC(C)C)cc3)ccc21` reads -3.75%.
As to `Cc1ccc(C(O)P(=O)(OC(C)C)c2ccc(N(C)C)cc2)cc1` (stereo unspecified), the inhibition was 0.612%.
As for `COc1ccc(SCc2noc(C(=O)NCC3CCCO3)c2C(=O)O)cc1` (stereo unspecified), the inhibition was 0.0895%.
`CCOc1c(Br)cc(/C=C2\C(=O)N(CCC#N)N=C2C)cc1OC`: the inhibition is -4.34%.
The result for `O=S(=O)(NCC1OCCc2ccccc21)c1ccccc1` (stereo unspecified) reads -0.133%; that for `O=C(O)c1ccc(N/N=C/c2cn(-c3ccccc3)nc2-c2cccs2)cc1`, 23.7% (active).
As for `CC(C)Cc1nn2c(=O)cc(O)nc2s1`, the figure is 0.338%; as for `C=CCN(CC=C)CCOc1ccccc1[N+](=O)[O-]`, 0.271%; as for `COc1cccc(C(=O)N/N=C(\C)c2cccc(NC(=O)c3ccc(F)cc3)c2)c1OC`, -4.93%.
As to `Cc1ccccc1-c1csc(C(O)c2cccc(Cl)c2)n1` (stereo unspecified), the inhibition was -5.7%.
As for `CC(C)(O)C#Cc1ccc(CNC[C@H]2O[C@@H](n3cnc4c(=O)[nH]c(N)nc43)[C@H](O)[C@@H]2O)s1`, the figure is -0.925%.
As for `C=CCSc1ccc(S(=O)(=O)N2CCN(C)CC2)cn1`, the figure is -0.339%.
The result for `COC(=O)c1ccc(CNC(=O)c2ccc(S(=O)(=O)N3CCCCCC3)cc2)cc1` reads 1.15%; that for `COc1cccc(/C=C2\SC(=N)N(c3ccc(F)cc3)C2=O)c1`, -2.96%.
In the case of `Cc1cc(OCCCC(=O)Nc2cc(S(=O)(=O)N3CCOCC3)ccc2N2CCOCC2)ccc1Cl`, the inhibition is 0.172%.
Regarding `O=C(Nc1ccc(N2CCOCC2)c(Cl)c1)c1ccc(S(=O)(=O)N2CCOCC2)cc1`, the inhibition is -1.1%.
Take `CCC(C)C(CO)NC(=O)/C=C/[C@H]1O[C@@H](n2cnc3c(NC(=O)c4ccccc4)ncnc32)[C@H](O)[C@@H]1O` (stereo partly specified): the inhibition was -0.392%.
Turning to `COCCCNC(NC(=O)c1ccc(OC)cc1)C(Cl)(Cl)Cl` (stereo unspecified), the inhibition was -3.52%.
For the molecule `O=C(COC(=O)CNS(=O)(=O)c1ccc(F)c(F)c1F)NC1CCCC1`, the inhibition is -2.7%.
The result for `CC(=O)c1nn(-c2cccc(C(F)(F)F)c2)c(=O)[nH]c1=O` reads -2.32%; that for `CCOc1ccc(CCNC(=O)CN2C(=O)NC3(CCc4ccccc43)C2=O)cc1OCC` (stereo unspecified), -4.62%; that for `CCN(CC(=O)NCc1cccs1)C(=O)c1cccc(S(=O)(=O)Nc2ccccc2OC)c1`, -3.38%.
As to `CC(C)CC(N=C1NC(C)(C)Cc2ccccc21)C(=O)O` (stereo unspecified), the inhibition was -3.18%.
The result for `CCC(=O)Nc1cccc(NC(=O)CSc2nnc(-c3ccc(NS(C)(=O)=O)cc3)n2C)c1` reads 1.19%; that for `O=[N+]([O-])c1ccc(C=Nc2ccc(Cl)cc2Cl)s1`, -1.01%.
